According to the supplement of paper PMC4466236:
The full ranking holds about 33,000 sequences; the median of “E-score (dimensionless, -0.5 to 0.5)” is about -0.058, and the highest 2% start at about 0.35. For the sample, the highest values were picked, then their nearest neighbours and some sequences at random.

These sequences were tested on MvaT (assay: PBM 8-mer E-score (mean of HK and ME arrays) (E-score (dimensionless, -0.5 to 0.5)); higher = stronger relative binding preference).
Protocol: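 Protein binding microarray: GST-tagged full-length MvaT (P. aeruginosa PAO1) bound to two universal double-stranded 60-mer arrays (ME and HK), each with a constant 25-mer primer and a variable 35-mer region covering all 8-mers. The 8-mer E-score (rank-based, range -0.5 to 0.5, >0.45 = specific binding) is the mean of the two arrays.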

| Sequence | PBM 8-mer E-score |
| --- | --- |
| TATAAAGA | 0.327 |
| ATAATGCA | 0.36 |
| ATGACCAC | -0.00499 |
| CTTTTGGC | -0.0767 |
| AGTAATAT | 0.418 |
| ACAATTTA | 0.353 |
| AGGCAGAA | -0.226 |
| ACATAAAA | 0.23 |
| ACATATGC | 0.129 |
| AGAAAGGG | -0.151 |
| AACTAGTA | 0.303 |
| GTATGTTA | 0.288 |
| CATAGGAG | 0.0253 |
| AACTTATA | 0.415 |
| CTAAGTCA | -0.101 |
| AACATATT | 0.392 |
| ACTATTAG | 0.26 |
| AATTAACA | 0.333 |
| ACTAAAAC | 0.289 |
| CCCCACTA | -0.172 |
| AACAATCT | 0.0729 |
| CTTTTCTC | -0.00236 |
| ACCTAACA | -0.00971 |
| ATATTGTA | 0.376 |
| AGTTGCAT | 0.182 |

| Sequence | PBM 8-mer E-score |
| --- | --- |
| AGTATTAG | 0.27 |
| GTATACGA | 0.184 |
| GAAACGGA | -0.164 |
| CACCTAAG | -0.143 |
| AGAGCGCG | -0.146 |
| ACAGGTCG | -0.216 |
| CAAATATG | 0.264 |
| GATTTATA | 0.398 |
| AGTCAGCA | -0.0242 |
| ACTTAATA | 0.4 |
| CGCTTTAA | 0.0497 |
| CGGCTGCC | -0.286 |
| ACTAAAAA | 0.193 |
| CCGGTGAA | -0.0479 |
| CTCGAGTA | -0.0253 |
| GGGACAGA | -0.12 |
| CCTAACCA | -0.103 |
| AATAGACC | 0.00124 |
| GAAAACAC | 0.0574 |
| GAACCTGA | -0.0412 |
| GAATATGC | 0.119 |
| CTGATATA | 0.358 |
| GAGTATAA | 0.273 |
| CAATATTG | 0.377 |
| AACTTAGG | 0.182 |

| Sequence | PBM 8-mer E-score |
| --- | --- |
| AACTTATG | 0.372 |
| CTTTATTA | 0.402 |
| CAATATCC | 0.127 |
| CTCCCTAA | -0.204 |
| AAACATAC | 0.284 |
| AATACACG | 0.159 |
| TATTAAGA | 0.366 |
| CCGCGCCC | -0.155 |
| CGTTGACC | -0.113 |
| CATAATAC | 0.327 |
| ATAAAATC | 0.193 |
| CTATTACA | 0.267 |
| AATTACAT | 0.327 |
| CGTAATAA | 0.398 |
| ATTAATGC | 0.341 |
| CCGAAACA | 0.00391 |
| GAATATCA | 0.209 |
| AATTATTA | 0.438 |
| CACTTGCA | -0.05 |
| CGACCCAA | -0.0201 |
| AGTTAATA | 0.406 |
| ATTATAGG | 0.304 |
| ATGTTAAT | 0.39 |
| CAGTTAAC | 0.221 |
| ACAATCAC | 0.00599 |

| Sequence | PBM 8-mer E-score |
| --- | --- |
| TAAACAGA | 0.188 |
| CTTAATAA | 0.385 |
| TATCAATA | 0.365 |
| CGATAGCC | -0.14 |
| GCAATATA | 0.414 |
| AGATATTG | 0.191 |
| TGTTACAA | 0.257 |
| ATATCGCA | 0.208 |
| CGACAACA | 0.0714 |
| GGTCGAAC | -0.0987 |
| ATAATACG | 0.354 |
| GTTAATGA | 0.264 |
| ATAGTAAA | 0.327 |
| ATAAATAC | 0.362 |
| CGTATTAG | 0.0961 |
| CTCATAAA | 0.0815 |
| GCATTAAC | 0.114 |
| ATATTAAA | 0.466 |
| CCCCGTGA | -0.306 |
| ATAACTCG | 0.255 |
| CAAAGTAA | 0.216 |
| CCTACCAG | -0.279 |
| TAGGAGGA | -0.23 |
| AAACAAAG | 0.192 |
| TATTTAGA | 0.308 |

| Sequence | PBM 8-mer E-score |
| --- | --- |
| ACATAAAG | 0.101 |
| ATGTTCTA | 0.0957 |
| CCGGCCTA | -0.174 |
| GCAATTTA | 0.307 |
| CAAATAAC | 0.341 |
| ATACAATA | 0.372 |
| AATAACCT | 0.228 |
| ACTGTAAC | 0.246 |
| ACCTTATA | 0.266 |
| GTGTTAAA | 0.177 |
| ATATAGAG | 0.351 |
| ACGACCTC | -0.143 |
| CTGTTACA | 0.111 |
| ACTACTTA | 0.377 |
| CTATATTA | 0.454 |
| ACAAAATG | 0.0821 |
| CAGTGGAC | 0.0119 |
| ATAAAGAT | 0.333 |
| CAATATGC | 0.0377 |
| GTTATTTA | 0.395 |
| CATGATAC | 0.111 |
| AGAATAAG | 0.252 |
| ACAGGAAC | -0.0162 |
| AACTCTTA | 0.21 |
| ACACTAGT | 0.258 |

| Sequence | PBM 8-mer E-score |
| --- | --- |
| GGTCCTCA | -0.193 |
| ATAATGGG | 0.229 |
| ACAATTAT | 0.378 |
| GCCTCCCC | -0.263 |
| AATGTTAT | 0.372 |
| CGCCCAAC | -0.0513 |
| TCTAATAA | 0.332 |
| AAATATAG | 0.332 |
| AGGCCTAT | -0.235 |
| AACCTGGA | -0.275 |
| ATTTAACA | 0.376 |
| AATTATAA | 0.468 |
| AGCAAAAA | 0.0929 |
| TTAAGAAA | 0.242 |
| CTCCGCCA | -0.247 |
| GCAACGAC | -0.141 |
| CCGACACG | -0.209 |
| CCGCAAAG | -0.132 |
| CATGTCAG | -0.042 |
| AGGCACCA | -0.116 |
| AAAGCATA | 0.0331 |
| GGCACCCA | -0.148 |
| GATTTAAA | 0.395 |
| ATATACTC | 0.364 |
| CATTAAAG | 0.272 |

| Sequence | PBM 8-mer E-score |
| --- | --- |
| AATAAAGG | 0.228 |
| ATTGAAAT | 0.27 |
| GACGCGCA | -0.188 |
| GGACCCCA | -0.231 |
| AACTCGTC | 0.0126 |
| AATTAACC | 0.262 |
| TATAATCA | 0.389 |
| CGTTTTGC | 0.0694 |
| ATTAAATA | 0.421 |
| CGAGCTTC | -0.313 |
| AAATATGC | 0.305 |
| ATTATATG | 0.416 |
| AGTAGAGA | 0.0385 |
| GAAATATC | 0.227 |
| AAATCAGT | 0.111 |
| AACTTCAG | 0.158 |
| AGATATAG | 0.208 |
| ATGAATAG | 0.131 |
| AACAACTA | 0.335 |
| AATATTTC | 0.404 |
| ATGTTAAC | 0.363 |
| CCAATGAC | -0.153 |
| AATATTGT | 0.355 |
| TATATAAA | 0.47 |
